Shown are actives, neighbours in structure and some others; about 21% of the full set was active somewhere.
TDP1 cell CPT: growth inhibition of DT40 Tdp1-/-;hTDP1 cells with camptothecin (screen for TDP1 inhibitors); chicken DT40 Tdp1-/-;hTDP1 cells + 20 nM CPT, ATP luminescence, 48 h; Potency, µM (series often up to 46.2 µM), hits mostly inhibitors; 12% of 420,000 active; AID 686979; further: nearly all actives have a fitted effect of over 55% in size
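Chicken DT40 Tdp1-/- cells stably complemented with human TDP1 were seeded at 400 cells/well in medium containing 20 nM camptothecin, exposed to pin-transferred compounds, and grown at 37 °C for at least 48 hr. Viability was read as ATP luminescence.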
Gal4-VP16 FLuc: inhibits Gal4-VP16 luciferase reporter, ROR gamma counter-screen; Drosophila S2 Gal4-VP16 UAS-luciferase, luminescence, 20 h; Potency, µM (series often up to 53.6 µM), actives largely listed as inhibitors; 3.5% of 310,000 active; AID 2546;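 further: Gal4-VP16 expression switched on by copper sulfate through the metallothionein promoter; nearly all actives have a fitted effect of over 50% in size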
RORgamma inh: blocks mouse ROR gamma transcriptional activity | Drosophila S2 Gal4-RORgamma UAS-luciferase reporter, 20 h | Potency, µM (top dose mostly 53.6 µM), usual class: inhibitors | 5.4% of 310,000 active | AID 2551; further: nearly all actives have a fitted effect of over 60% in size
Target sequence (P51450 whole entry, looked up, the tested form may be a part): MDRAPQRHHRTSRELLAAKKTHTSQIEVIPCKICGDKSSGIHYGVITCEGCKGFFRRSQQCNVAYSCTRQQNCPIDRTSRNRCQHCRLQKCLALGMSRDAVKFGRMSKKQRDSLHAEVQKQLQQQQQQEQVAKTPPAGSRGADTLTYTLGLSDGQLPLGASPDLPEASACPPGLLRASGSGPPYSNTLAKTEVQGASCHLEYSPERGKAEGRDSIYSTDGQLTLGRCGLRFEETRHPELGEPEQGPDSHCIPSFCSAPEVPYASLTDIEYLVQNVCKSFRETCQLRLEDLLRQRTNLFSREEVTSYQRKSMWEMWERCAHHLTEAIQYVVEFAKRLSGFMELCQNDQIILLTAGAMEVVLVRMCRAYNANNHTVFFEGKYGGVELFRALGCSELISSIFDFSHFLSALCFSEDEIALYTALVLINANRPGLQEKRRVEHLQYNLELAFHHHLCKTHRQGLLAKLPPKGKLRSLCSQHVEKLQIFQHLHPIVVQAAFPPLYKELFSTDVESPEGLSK
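Using a luciferase readout, inhibitors were identified by reduced reporter activity in Drosophila cells coexpressing a copper-inducible Gal4–ROR gamma fusion and UAS-driven Photinus luciferase, incubated 20 hr after 700 uM copper sulfate.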
IL-1B inflam inh: blocks inflammasome-driven IL-1 beta release; THP-1 LPS/ATP IL-1B secretion, AlphaLISA, 16 h; active compounds read low; activity change, % at 57.5 µM; 4.7% of 360,000 active; AID 743279; in the data active means activity change below about -50%; inconclusive means mostly about -30% to -49%
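THP-1 cells pretreated 1 hr with compounds (up to 57.5 uM final), then stimulated with LPS (250 ng/mL final) plus ATP (1.25 mM final); secreted IL-1B measured by AlphaLISA after 16 hr, decreased signal indicating inhibition.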
DT40 TDP1 no CPT: qHTS for Inhibitors of human tyrosyl-DNA phosphodiesterase 1 (TDP1): qHTS in cells in absence of CPT. DT40 Tdp1-/- hTDP1 cells, no CPT, ATP luminescence, 48 h. Potency, µM (titrated, usually from 46.2 µM), actives largely listed as inhibitors. 15% of 420,000 active. AID 686978, 2013; further: nearly all actives have a fitted effect of over 55% in size
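Compound effects on proliferation are scored in DT40 Tdp1-/-;hTDP1 cells in the absence of CPT. ATP levels (CellTiter-Glo luminescence) are recorded after a ≥48 hr, 37 °C incubation.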
ELG1 repair inh: blocks ELG1-dependent DNA repair in HEK293T cells; HEK293T ELG1-luciferase reporter, luminescence, 16 h; DNA damage induced by 5-fluorouridine; 2.3% of 330,000 active; Potency, µM (top dose mostly 46.1 µM), usual class: inhibitors; further: nearly all actives have a fitted effect of over 55% in size
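HEK293T cells expressing luciferase-tagged ELG1 (2,000/well) received 5-Fluorouridine plus compound or DMSO for 16 hr at 37 °C. Luciferase was read by ONE-Glo luminescence after 30 min at room temperature.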
Numbers stand for hits; – = inactive; ? = inconclusive; · = no result given; ! = a repeat was not active; [ ] = dose if it differs, or a comment. Unless noted, the call rests on the fitted dose curve; in most records, active means well fitted curve in the direction sought with a large enough effect; inconclusive means small, poorly fitted or top-dose-only effect, or another doubt; inactive means no such curve, though single readings can be large; an effect the other way counts as inactive or inconclusive.

SMILES | TDP1 cell CPT | Gal4-VP16 FLuc | RORgamma inh | IL-1B inflam inh | DT40 TDP1 no CPT | ELG1 repair inh
Cc1onc(-c2c(Cl)cccc2Cl)c1C(=O)N=C(N)N1CCCC1 | ? | – | – | – | – | –
COc1ccc(C(=O)NCCc2nnc3n2CCN(CC2CC=CCC2)CC3)cc1 (configuration not stated) | – | · | · | · | – | ·
COc1cccc(-c2cc(C(=O)NCCCN3CCOCC3)no2)c1 | – | – | – | – | – | –
Clc1ccc(N2CCN(c3ncnc4c3oc3ccccc34)CC2)cc1 | 21µM | – | – | – | 14µM | –
O=C(Nc1ccccc1)/C(=C/c1ccccc1)c1ccccc1 | ? | – | – | – | 11.6µM | 10.3µM
Cc1ccc(S(=O)(=O)N2CCN=C2SCc2ccccc2)cc1 | – | – | – | – | – | ?
Cc1cc[n+](CCC2CCCCC2)c2ccccc12 | 1.3µM | · | · | · | 0.89µM | ·
O=C(c1sc2cc(F)ccc2c1Cl)N1CCN(c2ccccc2)CC1 | – | ? | – | -60.1 | ? | –
Cc1cccc2c1-c1sc(C(=O)N3CCN(c4ccc(F)cc4)CC3)cc1CO2 | – | · | · | · | – | ·
CC(=O)OC1CCC2(C)C(CCC3C4CC=C(C(C)=O)C4(C)OC(=O)CC32)C1 (configuration not stated) | 2.3µM | · | · | -107 | 2.1µM | ·
CCc1c(C)sc2c1CCN(C(=O)Nc1cc(C)ccc1C)C2c1ccc(OC)cc1 (configuration not stated) | ? | · | · | · | 26µM | ·
CCCCOc1ccc(C2=CSC3=NCCN23)cc1[N+](=O)[O-] | ? | – | – | – | 29µM | –
O=C(Cn1c(=O)n(-c2ccc(F)cc2)c(=O)c2sc3ccccc3c21)NC1CCCCC1 | – | · | · | · | – | ·
C=CCn1c(COc2ccc(F)cc2)nnc1SCC(=O)NC1CCS(=O)(=O)C1 (configuration not stated) | – | · | · | – | – | –
COc1cc(C[C@H](C)[C@H](C)Cc2ccc3c(c2)OCO3)ccc1O | ? | – | – | – | ? | –
Cc1cccc(CC(C)NC(=O)c2cc(COc3ccc(C)c(C)c3)on2)n1 (configuration not stated) | 21µM | – | – | ? | 21µM | ?
COc1ccc(-c2csc3ncn(Cc4ccccc4)c(=O)c23)cc1 | ? | – | – | – | ? | –
Nc1ncnc2c1ncn2[C@@H]1O[C@H](CNC(=O)[C@H]2CCC(=O)N2)[C@@H](O)[C@H]1O | – | · | · | – | – | ?
CN(C)N1C(N)=C(C#N)C(c2ccc3c(c2)OCO3)C2=C1CCCC2=O (configuration not stated) | – | – | – | – | – | –
CCn1c(=O)c(C(=O)NNC(=O)c2ccc(Cl)cc2Cl)c(O)c2ccccc21 | ? | ? | 10µM | – | ? | –
Cc1cccc(C)c1N1C(=O)c2ccccc2NC(=O)C1C(=O)NCCOc1ccccc1 (configuration not stated) | – | · | · | – | ? | ·
Cc1cccc(N(C(=O)c2csnn2)C(C(=O)NC2CCCCC2)c2ccncc2)c1 (configuration not stated) | – | – | – | – | – | –
CCCCN(C(=O)CSc1ncn[nH]1)c1c(N)n(Cc2ccccc2)c(=O)[nH]c1=O | – | · | · | – | – | –
COc1ccc(S(=O)(=O)NCCOc2ccccc2)cc1-n1cnnn1 | – | – | – | -50 | – | –
CCCN(CC(=O)Nc1cccc(S(N)(=O)=O)c1)CC(=O)Nc1ccc(F)c(F)c1F | – | – | – | – | – | –
SMILES | TDP1 cell CPT | Gal4-VP16 FLuc | RORgamma inh | IL-1B inflam inh | DT40 TDP1 no CPT | ELG1 repair inh
COc1ccc(-c2c3c(nc4sc(C(=O)Nc5ccc(F)cc5)c(N)c24)CC(C)(C)CC3=O)cc1 | ? | · | · | · | 15µM | ·
COc1ccc(Nc2nn(-c3ccc(OC(F)(F)F)cc3)nc2C(C)=O)cc1 | – | · | · | · | – | ·
CCCCNc1nnc(SCC(=O)N2CCN(S(=O)(=O)c3ccc4ccccc4c3)CC2)s1 | ? | – | – | -54 | 23µM | 23µM
CN(C)c1ccsc1C(=O)NNS(=O)(=O)c1ccc(Cl)cc1 | – | · | · | – | – | ·
CCc1nc2ccc(C(=O)NC3CCN(Cc4ccccc4)CC3)cn2c1N(C)Cc1ccc(N(C)C)cc1 | ? | · | · | – | ? | ·
COc1ccc(CCNC(=O)CCn2c(=O)c3ccccc3n(Cc3ccccc3F)c2=O)cc1OC | 15µM | · | · | · | 12µM | ·
O=C(CSc1cn(CC(=O)N2CCCC2)c2ccccc12)Nc1cc(C(F)(F)F)ccc1Cl | 18.4µM | · | · | · | ? | ·
CCC(c1nc2ccccc2[nH]1)n1c(=O)c(-c2cccnc2)nc2ccccc21 (configuration not stated) | – | · | · | – | – | ·
Cc1c(Nc2c3ccccc3nc3ccccc23)c(=O)n(-c2ccccc2)n1C | – | – | – | – | – | –
CC(=O)C1=C(O)CC(c2ccccc2)CC1=NCCc1c(C)[nH]c2ccc(C)cc12 (configuration not stated) | ? | – | – | – | ? | –
COc1ccc(C(=O)n2nc(-c3cccnc3)nc2NCc2ccccc2)cc1OC | – | · | · | · | ? | ·
Cc1nnc(N2CCN(c3ccccc3F)CC2)c2c1nnn2Cc1ccccc1Cl | 15µM | · | · | · | ? | ·
CS(=O)(=O)c1ccc(-c2cccc(NC(=O)COc3ccc(Cl)cc3)c2)nn1 | – | ? | – | – | – | ?
CCOC(=O)C1=C[C@@H](CC)N(S(=O)(=O)c2ccc(C)cc2)[C@H]1c1ccccc1 | 23µM | · | · | – | 15µM | ·
COc1cccc(-c2ccc3c(N)c(C(=O)c4ccc(Br)cc4)sc3n2)c1 | 15µM | · | · | · | 15µM | ·
O=C(Nc1ccc(N2CCOCC2)cc1)c1nc2ccccc2s1 | – | – | – | – | – | ?
CN1CCN(c2ccc(-c3cc(NC=O)c4ncc(-c5ccc(F)cc5)n4c3)cc2)CC1 | 14.6µM | · | · | – | ? | ·
Cc1noc(C)c1NC(=O)N(C)C[C@@H]1Oc2cc(Br)ccc2S(=O)(=O)N([C@H](C)CO)C[C@@H]1C | – | · | · | – | – | ·
CC(=O)N(C)C[C@@H]1Oc2ncc(C#Cc3ccc(F)cc3)cc2C(=O)N([C@@H](C)CO)C[C@H]1C | – | · | · | – | – | ·
Cc1ccc(C2Nc3ccc4ccccc4c3C3=C2C(=O)CC(C)(C)C3)o1 (configuration not stated) | ? | – | – | -52 | ? | ?
Cc1ccc(S(=O)(=O)Nc2ccc(-c3nc4ccc(C)cc4s3)cc2)cc1 | ? | · | · | – | ? | –
Cc1cc(N2CCOCC2)nc2ccc(NC(=S)N3CCCCC3C)cc12 (configuration not stated) | ? | – | ? | -67 | ? | ?
O=C(O)c1ccc(/C=N/N2CCN(Cc3ccccc3)CC2)cc1 | – | – | – | – | – | –
CCOC(=O)N1CCN(C(=O)c2cn(CC(C)C)c(=O)c3c2c2ccccc2n3C)CC1 | ? | – | – | – | ? | 18.4µM
COc1cc(/C=C(/C#N)C(=O)Nc2cc(C(F)(F)F)ccc2Cl)ccc1OCC(=O)Nc1cccc(C(F)(F)F)c1 | 18µM | · | · | – | 23µM | ·
COC(C[C@@H]1O[C@@H]1[C@H](O)[C@H](C)OCc1ccccc1)OC | – | – | – | – | – | –
